Test results reported in publication PMC4552634, “A New Set of Chemical Starting Points with Plasmodium falciparum Transmission-Blocking Potential for Antimalarial Drug Discovery” (PLoS ONE, 2015).
About 3,200 (25%) of roughly 13,000 compounds showed an effect of 50% or more. The list shows a part of the results.

test system: P. falciparum stage V gametocytes; parameters: BacTiter-Glo ATP luminescence viability of purified stage V gametocytes in 384-well plates, per cent inhibition versus DMSO; conditions: 48 h, 5 µM; inhibitor

SMILES | % Inhibition
CC(C)[C@H](NC(=O)NC1CCC(CCN2C3CCC2CC(OC(=O)C(CO)c2ccccc2)C3)CC1)C(O)(c1ccccc1)c1ccccc1 (some centres unmarked) [TCMDC-136457] | -19.47%
C[C@@H](Oc1cc(-n2cnc3ccc(OCC4CCN(S(C)(=O)=O)CC4)cc32)sc1C(N)=O)c1ccccc1C(F)(F)F [TCMDC-135685] | 34.9%
Cc1cccc2[nH]c(-c3ccc(-c4cccc(CNCc5ccccc5)c4)cc3)nc12 [TCMDC-132707] | -22.49%
Cc1ccc(Cn2cnc3cc(C(=O)Nc4ccc(-c5ccc(CN(C)C)cc5)cc4)ccc3c2=O)o1 [TCMDC-132364] | 111.6%
CCCc1cc(Cc2cnc(N)nc2N)cc(CCC)c1OCCCCCC(=O)OCC [TCMDC-137289] | -20.26%
O=C(/C=C/c1ccc(Cl)c(Cl)c1)NCCCCCN1CCC(CCNC(=O)/C=C/c2ccc(Cl)c(Cl)c2)CC1 [TCMDC-139998] | 17.18%
Clc1cccc(CNc2nc(NCCc3cnc[nH]3)nc(NC3CCCCC3)n2)c1 [TCMDC-139735] | 0.07512%
CCN(CCCN1CCCCC1)c1cc(C)nc(Nc2ccc(Oc3ccccc3)cc2)n1 [TCMDC-132426] | 49.81%
CN1CC[C@@H](Oc2cc(CNC(=O)c3ccc(-c4ccc(Cl)cc4)s3)ccc2C(F)(F)F)C1 [TCMDC-136151] | -38.31%
Cc1nn(C)cc1C(C)Nc1nncc(-c2ccc(C(F)(F)F)cc2)n1 (stereo not drawn) [TCMDC-124694] | -19.2%
CS(=O)(=O)c1cc2c(Nc3ccc(N4CCOCC4)cc3)c(C(N)=O)cnc2cc1Br.Cl [TCMDC-135826] | 40.37%
CO/C(=C\C=C/c1cc2cc(Cl)c(Cl)cc2[nH]1)C(=O)NC1CC(C)(C)N(C)C(C)(C)C1 [TCMDC-139106] | -40.37%
CCc1cc(OC)c(C(=O)NC2CCN(C[C@H](O)c3ccnc4ccc(OC)cc34)CC2)cc1Br [TCMDC-141169] | -16.9%
CN(C)CC(O)C(c1ccccc1)c1ccc(Cl)cc1 (stereo not drawn) [TCMDC-131413] | 8.677%
Cc1cc(N[C@@H](Cc2ccccc2)C(=O)Nc2ccccc2)nc(NCCN2CCCC2)n1 [TCMDC-134925] | 33.54%
CCCCCCCn1c(=N)n(CC(O)c2ccc(Cl)c(Cl)c2)c2ccccc21 (centres unmarked) [TCMDC-124065] | 113.9%
COc1ccc(-c2nc(NC(=O)CSc3ccccc3)sc2C)cc1 [TCMDC-123814] | 23.99%
CN1CCN(CC(=O)Nc2cccc(-c3cccc(-c4nc5ccc(F)cc5[nH]4)c3)c2)CC1 [TCMDC-136974] | 72.37%
Cc1cnc(CNCc2ccc(S(=O)(=O)Nc3ccc(Oc4cccc(Cl)c4)cc3)cc2)cn1 [TCMDC-136202] | -12.09%
N=c1n(Cc2ccc(Cl)cc2)c2ccccc2n1CC(O)c1ccc(Cl)c(Cl)c1 (stereo not drawn) [TCMDC-123813] | 91.34%
CCc1ccc(NC(=O)c2ccc(CN3CCCN(CCC(C)C)CC3)cc2)cc1 [TCMDC-136448] | -6.236%
Cc1c(Cc2ccccc2Cl)cnc2nc(N)nc(N)c12 [TCMDC-137245] | 7.074%
O=C(Cc1cccc(Cl)c1)Nc1cccc(-c2c[nH]c3nc(Nc4cccc(O)c4)ncc23)c1 [TCMDC-134681] | -6.738%
COc1ccc2nccc([C@@H](O)CN3CCC(NCCc4c[nH]c5ccccc45)CC3)c2c1 [TCMDC-140938] | 7.162%

SMILES | % Inhibition
CC(=O)Nc1ccc(C(=O)Nc2cccc(-c3cccc(-c4nc5ccc(F)cc5[nH]4)c3)c2)cn1 [TCMDC-136824] | -57.69%
ON=C1CCc2cc(-c3nc(-c4cccc(OCCNCc5ccc(F)cc5)c4)[nH]c3-c3ccncc3)ccc21 [TCMDC-141188] | 20.84%
CCCc1cc(=O)[nH]c(-n2nc(C)cc2NC(=O)c2cc3ccccc3o2)n1 [TCMDC-124939] | 13.85%
NC(=O)c1sc(-n2cnc3ccc(C(=O)NCCN4CCOCC4)cc32)cc1OCc1ccccc1C(F)(F)F [TCMDC-135181] | -45.79%
CCOc1cccc(C(=O)Nc2cccc(CN3CCCN(Cc4cccc(O)c4)CC3)c2)c1 [TCMDC-141861] | -4.748%
Cc1ccc(NC(=O)c2ccc3ncccc3c2)cc1OC1CCN(Cc2ccc(F)cc2)CC1 [TCMDC-133747] | -16.12%
COCCn1ccc2c3c(N)nc(N)nc3ccc21 [TCMDC-137263] | 12.7%
O=S(=O)(c1ccccc1Cl)N1CCCCC(c2ccc(C(F)(F)F)cc2)=N1 [TCMDC-134532] | -26.8%
C=CCc1cc(C2CCN(CCCCNC(=O)c3ccc(-c4ccc(C#N)cc4)cc3)CC2)c(OCC(N)=O)c2c1CCCC2 [TCMDC-135625] | -14.83%
Nc1ncc(-c2ccc3nccc(-c4ccncc4)c3c2)cc1S(=O)(=O)N1CCOCC1 [TCMDC-134180] | 94.06%
O=C(Cc1ccsc1)NCC(c1ccccc1Cl)c1c[nH]c2ccccc12 (centres unmarked) [TCMDC-125251] | 11.67%
CC[C@H]1CN2CC[C@H]1C[C@H]2[C@H](O)c1cc(-c2ccc(Cl)c(Cl)c2)nc2ccc(OC)cc12 [TCMDC-141216] | 98.02%
CC(Cc1ccc(OCC(=O)NCC2CCN(CCc3cccc(Cl)c3)CC2)cc1)NCCc1cccc(Cl)c1 (centres unmarked) [TCMDC-139834] | 46.25%
O=C(NC1CCN(CC2(c3ccc(Cl)cc3)CCC2)CC1)c1ccn[nH]1 [TCMDC-124830] | 58.08%
Nc1nc(N)c2cc(NS(=O)(=O)c3ccc(-c4ccccc4)cc3)ccc2n1 [TCMDC-135430] | 5.991%
O=C(Nc1cccc(-c2cccc(-c3nc4ccc(C(F)(F)F)cc4[nH]3)c2)c1)Nc1ccc(F)c(F)c1F [TCMDC-133229] | 80.27%
N#Cc1cnc(Nc2ccc(Oc3ccccc3)cc2)nc1Nc1cccc(S(N)(=O)=O)c1 [TCMDC-138613] | -50.28%
COc1ccc2nccc([C@@H](O)CN3CCC(NCc4nc5c(F)cccc5[nH]4)CC3)c2c1 [TCMDC-140760] | 20.74%
CCCCOc1ccc(CNCCCCCCNCc2ccc(OCCCC)c3ccccc23)c2ccccc12 [TCMDC-137281] | 121.9%
C=CC[C@H](C[C@H](O)[C@H](Cc1ccccc1)NC(=O)c1ccc(-c2cccnn2)cc1)C(=O)NC1CCCCC1 [TCMDC-141421] | -14.32%
Cc1cccc2nc(-c3ccc(-c4cccc(NC(=O)COc5ccccc5C(N)=O)c4)s3)[nH]c12 [TCMDC-132133] | 0.7486%
FC(F)(F)c1ccc2[nH]c(-c3ccc(-c4cccc(CNCCc5cccnc5)c4)s3)nc2c1.O=C(O)C(F)(F)F [TCMDC-132874] | 67.94%
O=C(Nc1cn(-c2ccc(OCc3cccc(F)c3)c(Cl)c2)c2ncncc12)c1ccncc1 [TCMDC-135377] | -11.19%
Cc1nc(N)nc(N)c1C#CC1CCCC1 [TCMDC-137728] | 11.69%

SMILES | % Inhibition
Cc1nc(-c2nc(NCCc3cnccn3)ncc2-c2ccsc2)sc1C [TCMDC-125363] | 69.56%
O=C(Nc1cccc(CN2CCCN(Cc3cccc(O)c3)CC2)c1)c1ccc(Cl)c(Cl)c1 [TCMDC-141831] | -42.16%
C=CCn1ccc2c3c(N)nc(N)nc3ccc21 [TCMDC-137995] | 79.96%
O=C(Cc1cnc[nH]1)Nc1cccc(-c2ccc(-c3nc4ccc(F)cc4[nH]3)cc2)c1 [TCMDC-136946] | 4.671%
CS(=O)(=O)c1ccc(-n2nc(C(F)(F)F)cc2-c2ccc(C=NOCC(=O)O)o2)cc1 [TCMDC-132015] | -3.43%
COc1cc(F)c2ncc(Cl)c(CCN3CCC(NCc4ccc5c(c4)OCCO5)CC3)c2c1 [TCMDC-135624] | 2.949%
Cc1[nH]c2ccccc2c1C1CCN(CC2CCC(NC(=O)/C=C/c3ccc(Cl)c(Cl)c3)CC2)CC1 (centres unmarked) [TCMDC-139482] | -16.12%
Clc1ccc(CNc2ccnc(NCCc3coc4ccccc34)n2)c(Cl)c1 [TCMDC-135113] | 37.58%
COc1ccc(Br)cc1/C=C/C(=O)Nc1ccc(C2CCN(C)CC2)cc1 [TCMDC-133711] | 12.54%
CN1CCN(c2ccnc3ccc(NC(=O)Nc4ccc5ccccc5c4)cc23)CC1 [TCMDC-139343] | -1.403%
COc1cccc(-c2cnc(-c3ccncc3)nc2C2CCN(Cc3ccc(NC(C)=O)cc3)CC2)c1 [TCMDC-124592] | 1.604%
Fc1cccc(Cl)c1-c1nc(NCCC(c2ccccc2)c2ccccc2)no1 [TCMDC-134175] | -12.09%
O=C(Nc1cccc(CN2CCCN(Cc3ccccc3)CC2)c1)c1cc2ccccc2s1 [TCMDC-141864] | -29.46%
O=C(/C=C/c1ccc(Cl)c(Cl)c1)NCCCCCCN1CCN(C(=O)Nc2cc(F)cc(F)c2)CC1 [TCMDC-135832] | -49.78%
NC(=NCCc1ccc(Cl)cc1)c1ccc(Cl)c(Cl)c1 [TCMDC-137459] | -9.34%
Cc1cccc(NC(=O)c2ccc(C(=O)NC3CCN(CC4CCCCC4)CC3)cc2)c1 [TCMDC-136748] | -45.39%
Cc1cc(Nc2cccc(C(F)(F)F)c2)nc(Nc2cccc(C(F)(F)F)c2)n1 [TCMDC-124213] | -15.06%
Cc1ccc2c(N/N=C/c3cccc([N+](=O)[O-])c3)cc(C)nc2c1 [TCMDC-142072] | 87.02%
O=C(Nc1ccc(Br)cc1)Nc1ccc(Cn2ncc(N3CCCNCC3)c(Cl)c2=O)cc1 [TCMDC-133329] | -9.301%
N#Cc1ccc(C=CC(=O)NC2CCC(CCN3CCc4ccc(-c5cnccn5)cc4CC3)CC2)cc1 (centres unmarked) [TCMDC-140327] | -34.09%
Cn1nccc1C(=O)NCCNCc1cccc(-c2ccc(-c3nc4cc(C(F)(F)F)ccc4[nH]3)cc2)c1.O=C(O)C(F)(F)F [TCMDC-133014] | -13.72%
COc1ccccc1C1CCN(C2CCC(NC(=O)/C=C/c3cccc(C(F)(F)F)c3)CC2)CC1 (stereo not drawn) [TCMDC-133555] | -60.89%
O=C1Nc2cccc3c2C1(CCCCCN1CCC(c2c[nH]c4ccncc24)CC1)CCC3 (stereo not drawn) [TCMDC-140504] | 73.67%
